Source: PubChem BioAssay

assay: CREB reporter modulators without forskolin, primary screen, cell-based, PC12, CRE-LacZ reporter, unstimulated (AID 1145); settings: no forskolin, luminescence, 4.5 h, higher = more signal, called active from +8 up or from −8 down

z-score, inactive:
C[N+](C)(C)CCCCNC(=O)[C@H]1C[C@H]2C(=O)N3CCC[C@H]3C(=O)N2[C@H]1c1ccc(O)cc1 -0.821
O=S(=O)(NCCCO)c1ccc(Br)cc1 -0.198
Cc1ccc(S(=O)(=O)N2CC(C(=O)O)=CCC2c2ccccc2)cc1 (stereo unspecified) -0.266
C=CCOC(=O)[C@H]1[C@@H]2C(=O)O[C@@H](c3ccccc3)[C@@H](c3ccccc3)N2[C@@H](c2ccc(OCCOC(=O)[C@@H]3C[C@@H]4C(=O)NCC(=O)N4[C@@H]3c3ccc(O)cc3)cc2)[C@]12C(=O)Nc1ccc(I)cc12 0.0003
CC(=O)NCCCC[C@@H]1NC(=O)[C@@H]2C[C@H](C(=O)NCCCCCC[N+](C)(C)C)[C@H](c3cccc(OCCO)c3)N2C1=O -0.947
C/C=C/[C@H](CCn1cc([C@H](O)c2ccccc2)nn1)[Si](C)(C)c1ccc(OC)cc1 -0.272
CCCNC(=O)[C@@]1(C)c2ccccc2C(=O)N(Cc2cc(C(F)(F)F)cc(C(F)(F)F)c2)[C@H]1c1ccc(CO)cc1 0.0548
C=C(CCCC)/C(=C/C[C@H](OC(C)=O)c1ccc(CO)o1)c1cc(C(=O)OC)ccc1OC 0.709
C=CCCN(CC#C[C@H]1Oc2ccccc2S(=O)(=O)N2CCC[C@@H]12)S(=O)(=O)c1ccc(C)cc1 0.761
CN1C(=O)C2C=CC(C(O)C(c3ccccc3)c3ccccc3)N(Nc3ccccc3)C2C1=O (stereo unspecified) -0.14
O=C1OCCC/C=C\[C@H]2OC34C=CCN(CCN5CCOCC5)C(=O)[C@H]3N(CCO)C(=O)[C@@H]4C12 (stereo partly specified) -0.342
COCCOC(=O)N1C(=O)[C@@]2(c3cc(C#CC4(O)CCCCCC4)ccc31)[C@H](c1ccc(O)cc1)N1[C@H](c3ccccc3)[C@H](c3ccccc3)OC(=O)[C@H]1[C@@H]2C(=O)N1CCc2cc(OC)c(OC)cc2C1 -1.7
COCCn1c(C(=O)N2CCCC2)cc2c1C[C@H]1CN(C(=O)c3ccccc3)[C@@](Cc3ccc(OC)cc3)(C(=O)OC)[C@@H]21 -0.751
Cc1cc(C)c(C(O)C2C=CC3C(=O)NC(=O)C3N2Nc2ccccn2)c(C)c1 (stereo unspecified) -0.14
CC(c1ccccc1)C(O)C1C=CC2C(=O)N(Cc3ccccc3)C(=O)C2N1n1cnnc1 (stereo unspecified) -0.172
O=C(NCC(O)CO)[C@@]1(Cc2ccccc2)N=C(c2ccc(OCCCO)cc2)O[C@H]1c1ccccc1 (stereo partly specified) 3.33
CC(c1ccccc1)C(O)C1C=CC2C(=O)N(c3ccccc3)C(=O)C2N1Nc1ccccc1F (stereo unspecified) 0.173
C=CC[C@@]1(C(=O)NCc2ccccc2)N=C(c2ccc(OCCCO)cc2)O[C@@H]1c1ccccc1CN=[N+]=[N-] 3.13
C=CCN1C(=O)[C@]2(Cc3ccccc31)N=C(c1ccc(OCCCO)cc1)O[C@@H]2c1ccccc1 -0.146
CCCCC(=O)N(Cc1ccccc1F)[C@@H]1CC(C(=O)NCCO)=C[C@H](Oc2c(I)cc(CO)cc2OC)[C@H]1O 0.673
Cc1c(NC(=O)/C(C#N)=C/C=C/c2ccccc2)c(=O)n(-c2ccccc2)n1C -0.967
CC(C)(C)OC(=O)CC[C@]1(C(=O)NCC(O)CO)N=C(c2ccc(OCCCO)cc2)O[C@H]1c1ccccc1CN=[N+]=[N-] (stereo partly specified) 0.0594
CCCC[C@@H]1C[C@H]1[C@@H](NC(=O)c1ccco1)c1ccccc1 0.783
NC(=O)NCC#Cc1ccc2c(c1)[C@]1(C(=O)N2)[C@H](c2ccccc2OCCO)N2[C@H](c3ccccc3)[C@H](c3ccccc3)OC(=O)[C@H]2[C@@H]1C(=O)N1CCCCCCC1 0.802
C=C(COC)C(=O)CC[C@H](OC(=O)c1cccnc1)c1ccccc1OCCO 5.43
C=C(C(=O)CC[C@@H](OC(=O)c1cccnc1)c1ccc(CO)o1)C(C)C 0.48
O=C1O[C@H](c2ccccc2)[C@H](c2ccccc2)N2[C@H]1[C@@H](C(=O)Nc1nc3ccccc3s1)[C@]1(C(=O)Nc3ccc(C#CC4=CCCCC4)cc31)[C@H]2c1ccc(OCCO)cc1 0.128
COCCOC(=O)N1C(=O)[C@@]2(c3cc(C#Cc4ccc(OC)cc4)ccc31)[C@H](C(N)=O)[C@H]1C(=O)O[C@H](c3ccccc3)[C@H](c3ccccc3)N1[C@@H]2c1ccc(O)cc1 0.0776
CN1C(=O)C2C(C1=O)C1C=C(c3ccc(CO)cc3)C2C(C2CC2)N1Cc1sc2ccccc2c1Cl (stereo unspecified) 2.75
CC1CC/C=C\[C@H]2OC34C=CCN(Cn5nnc6ccccc65)C(=O)[C@H]3N(CCCO)C(=O)[C@@H]4C2C(=O)O1 (stereo partly specified) -0.212
O=P(NCC1(CC2(c3ccccc3)CO2)CC1)(c1ccccc1)c1ccccc1 (stereo unspecified) 0.197
CCOC(=O)C1=CC[C@@H](c2ccccc2)N(S(=O)(=O)c2ccc(C)cc2)[C@H]1c1ccc(C#N)cc1 1.42
COc1cc(NN2C(C(O)c3ccccc3)C=CC3C(=O)N(c4ccccc4)C(=O)C32)cc(OC)c1OC (stereo unspecified) 0.433
Cn1c2c(c3ccccc31)C(=O)C1NC2C=CC1(C)C(=O)OCc1ccccc1 (stereo unspecified) 1.39
Cc1ccc(S[C@]2(C(=O)NCCN3CCOCC3)CC(=O)N(C3CCCCC3)[C@@H]2c2ccc(CO)cc2)cc1 0.802
COCCOC(=O)N1C(=O)[C@@]2(c3cc(C#CC4=CCCCC4)ccc31)[C@H](c1ccc(OCCO)cc1)N1[C@H](c3ccccc3)[C@H](c3ccccc3)OC(=O)[C@H]1[C@@H]2C(=O)Nc1nc2ccccc2s1 -1.16
